Laboratory results: PubChem BioAssay (Tox21)
Inconclusive results are not listed. Entries that show only a call come without a potency. Unmarked numbers belong to inactive results. Active and inactive are the calls of the source. Unless noted, calls follow the shape of the full dose curve.

Molecular target: Beta-2 adrenergic receptor (Homo sapiens) (UniProt P07550)
Test: Adrenergic beta2 receptor (ADRB2) small molecule agonists, cell-based qHTS assay (AID 1963593);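 also: CHO cells stably overexpressing human ADRB2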
Conditions: CHO-ADRB2 cells, cAMP HTRF, 30 min; series mostly up to 92.4 µM
How it was run: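 CHO cells stably over-expressing ADRB2 were plated overnight at 37C, then dosed with compounds plus a stimulation mix containing 100uM IBMX and 25uM Ro-20-1724 for 0.5hr at room temperature. cAMP was measured by HTRF competition, 1hr.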

Beta-2 adrenergic receptor (Homo sapiens), sequence (P07550 whole entry, looked up): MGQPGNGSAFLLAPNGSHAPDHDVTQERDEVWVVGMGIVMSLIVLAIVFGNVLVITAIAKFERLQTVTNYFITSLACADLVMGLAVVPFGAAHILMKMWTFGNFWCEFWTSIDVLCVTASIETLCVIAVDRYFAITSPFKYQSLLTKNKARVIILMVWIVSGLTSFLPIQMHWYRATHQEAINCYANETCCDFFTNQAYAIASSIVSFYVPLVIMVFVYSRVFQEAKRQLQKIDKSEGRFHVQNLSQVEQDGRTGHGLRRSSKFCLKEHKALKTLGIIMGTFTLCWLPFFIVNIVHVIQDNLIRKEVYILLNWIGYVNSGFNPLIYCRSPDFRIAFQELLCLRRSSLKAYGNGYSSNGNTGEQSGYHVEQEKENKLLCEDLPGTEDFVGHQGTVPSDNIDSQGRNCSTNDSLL

Structure (SMILES) | Potency
CC1(c2ccc(Oc3ccccc3)cc2)OC(=O)N(Nc2ccccc2)C1=O (centres undefined) | inactive
CCOP(=S)(OCC)Oc1ccc(S(C)=O)cc1 (centres undefined) | inactive
CN1C(=S)CN=C(c2ccccc2)c2cc(Cl)ccc21 | inactive
C[C@@H](N)[C@@H](O)c1ccccc1 | inactive
CC[C@H](C)[C@H]1O[C@]2(C=C[C@@H]1C)C[C@@H]1C[C@@H](C/C=C(\C)[C@@H](O[C@H]3C[C@H](OC)[C@@H](O[C@H]4C[C@H](OC)[C@@H](O)[C@H](C)O4)[C@H](C)O3)[C@@H](C)/C=C/C=C3\CO[C@@H]4[C@H](O)C(C)=C[C@@H](C(=O)O1)[C@]34O)O2 | inactive
CCCCCCCCCCCCN(C)C | inactive
CC(Cc1ccc2c(c1)OCO2)NO (centres undefined) | inactive
CCOP(=O)(OCC)Oc1cc(C)nc(C(C)C)n1 | inactive
CCOP(=S)(OCC)Oc1cc(C)nc(N(CC)CC)n1 | inactive
CNP(=O)(OC)Oc1ccc(C(C)(C)C)cc1Cl (centres undefined) | inactive
N#Cc1cc(I)c(O)c(I)c1 | inactive
c1csc(-c2ccc(-c3cccs3)s2)c1 | inactive
CCOP(=S)(S)OCC | inactive
CC(C)[C@H](C(=O)O[C@H](C#N)c1cccc(Oc2ccccc2)c1)c1ccc(Cl)cc1 | inactive
O=[N+]([O-])c1cccc2cccnc12 | inactive
CCCCC(CC)COC(=O)OOC(C)(C)C (centres undefined) | inactive

Molecular target: D(2) dopamine receptor (Homo sapiens) (UniProt P14416)
Sequence (P14416 whole entry, looked up): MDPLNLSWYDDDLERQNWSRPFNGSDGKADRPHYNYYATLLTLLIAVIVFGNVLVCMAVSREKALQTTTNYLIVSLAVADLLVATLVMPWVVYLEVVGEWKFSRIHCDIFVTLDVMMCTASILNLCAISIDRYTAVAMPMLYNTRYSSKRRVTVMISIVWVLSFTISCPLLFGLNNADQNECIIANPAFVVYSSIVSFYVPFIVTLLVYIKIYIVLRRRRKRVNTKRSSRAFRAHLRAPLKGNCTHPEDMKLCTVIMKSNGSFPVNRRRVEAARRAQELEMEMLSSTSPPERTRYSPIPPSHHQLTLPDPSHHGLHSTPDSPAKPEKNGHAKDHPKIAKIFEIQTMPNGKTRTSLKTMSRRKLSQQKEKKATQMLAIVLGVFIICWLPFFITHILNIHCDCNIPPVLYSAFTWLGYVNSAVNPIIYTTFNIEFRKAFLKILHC
Test: Dopamine D2 receptor (DRD2) small molecule agonists, cell-based qHTS assay (AID 1963594); also: nearly all actives have a fitted effect of over 35% in size
Conditions: HEK293-DRD2 cAMP HTRF, agonist mode, 30 min; series mostly up to 92.4 µM
How it was run: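 HEK293 cells stably expressing DRD2 were cultured 24 h at 37 C, then given Ro20-1724 (0.1 mM final) and compounds for 10 min at room temperature. NKH477 (200nM) was then added for 30 min. cAMP was read by HTRF.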

Structure (SMILES) | Potency | activation
CC1(c2ccc(Oc3ccccc3)cc2)OC(=O)N(Nc2ccccc2)C1=O (centres undefined) | inactive | 
Oc1cc(Cl)cc(Cl)c1 | inactive | 
CC(C)N(C(=O)COc1nnc(C(F)(F)F)s1)c1ccc(F)cc1 | inactive | 
CCC(CC)(CNC(=O)CCCO)c1cccc(OC)c1 | inactive | 
Oc1cccc(Cl)c1 | inactive | 
CCOP(=S)(OCC)Oc1ccc(S(C)=O)cc1 (centres undefined) | inactive | 
O=c1[nH]c2ccccc2o1 | inactive | 
CN1C(=S)CN=C(c2ccccc2)c2cc(Cl)ccc21 | inactive | 
C=C(C)[C@H]1CN[C@H](C(=O)O)[C@H]1CC(=O)O | inactive | 
Oc1ccc(C2(c3ccc(O)cc3)c3ccccc3-c3ccccc32)cc1 | inactive | 
CC(C)(Cl)[N+](=O)[O-] | inactive | 
CC[C@H](C)[C@H]1O[C@]2(C=C[C@@H]1C)C[C@@H]1C[C@@H](C/C=C(\C)[C@@H](O[C@H]3C[C@H](OC)[C@@H](O[C@H]4C[C@H](OC)[C@@H](O)[C@H](C)O4)[C@H](C)O3)[C@@H](C)/C=C/C=C3\CO[C@@H]4[C@H](O)C(C)=C[C@@H](C(=O)O1)[C@]34O)O2 | inactive | 
Cc1ccc2nc3sc(=O)sc3nc2c1 |  | 1.16% [at 19 µM]
CC1(C)CN=C(NN=C(/C=C/c2ccc(C(F)(F)F)cc2)/C=C/c2ccc(C(F)(F)F)cc2)NC1 | inactive | 
CCCCCCCCCCCCN(C)C | inactive | 
CCCCN(CCCC)C(=S)[S-].CCCCN(CCCC)C(=S)[S-].[Zn+2] | inactive | 

Structure (SMILES) | Potency | activation
CC(Cc1ccc2c(c1)OCO2)NO (centres undefined) | inactive | 
CS(=O)(=O)c1ccc(C(=O)C2C(=O)CCCC2=O)c(Cl)c1COCC(F)(F)F | inactive | 
NC(=O)CS(=O)C(c1ccccc1)c1ccccc1 (centres undefined) | inactive | 
CCOP(=O)(OCC)Oc1cc(C)nc(C(C)C)n1 | inactive | 
CCOP(=S)(OCC)Oc1cc(C)nc(N(CC)CC)n1 | inactive | 
CNP(=O)(OC)Oc1ccc(C(C)(C)C)cc1Cl (centres undefined) | inactive | 
O=C1C(=O)c2cccc3cccc1c23 | inactive | 
N#Cc1cc(I)c(O)c(I)c1 | inactive | 
COC(=O)c1ccccc1S(=O)(=O)NC(=O)Nc1nc(C)nc(OC)n1 | inactive | 
Cc1ccccc1OP(=O)(Oc1ccccc1C)Oc1ccccc1C | inactive | 
CC(C)[C@H](C(=O)O[C@H](C#N)c1cccc(Oc2ccccc2)c1)c1ccc(Cl)cc1 | inactive | 
O=[N+]([O-])c1cccc2cccnc12 | inactive | 
Clc1cccc(SC2CCNCC2)n1 | inactive | 
CCCCC(CC)COC(=O)OOC(C)(C)C (centres undefined) | inactive | 
O=[N+]([O-])c1cc(C(F)(F)F)c(Cl)c([N+](=O)[O-])c1Cl | inactive | 

Molecular target: D(2) dopamine receptor (Homo sapiens) (UniProt P14416)
Test: Dopamine D2 receptor (DRD2) small molecule antagonists, cell-based qHTS assay (AID 1963595; active = well fitted inhibition curve with a large enough effect in the signal ratio in the repeat runs, with a control signal flat; the % refers to the signal ratio; also: potency is read from the fitted curve at half-maximal effect)
Conditions: HEK293-DRD2 cAMP HTRF antagonist mode; series mostly up to 92.4 µM
How it was run: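 HEK293 cells stably expressing DRD2, preincubated with 0.1 mM Ro20-1724 and compounds 10 min, were stimulated with 200 nM NKH477 plus 12 nM quinpirole for 30 min at room temperature; cAMP measured by HTRF (665/620 nm).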

Structure (SMILES) | Potency | activity change, negative = inhibition
CC1(c2ccc(Oc3ccccc3)cc2)OC(=O)N(Nc2ccccc2)C1=O (centres undefined) | inactive | 
Oc1cc(Cl)cc(Cl)c1 | inactive | 
CC(C)N(C(=O)COc1nnc(C(F)(F)F)s1)c1ccc(F)cc1 | inactive | 
CCC(CC)(CNC(=O)CCCO)c1cccc(OC)c1 | inactive | 
Oc1cccc(Cl)c1 | inactive | 
CCOP(=S)(OCC)Oc1ccc(S(C)=O)cc1 (centres undefined) | inactive | 
O=c1[nH]c2ccccc2o1 | inactive | 
CN1C(=S)CN=C(c2ccccc2)c2cc(Cl)ccc21 | inactive | 
C=C(C)[C@H]1CN[C@H](C(=O)O)[C@H]1CC(=O)O | inactive | 
CC(C)(Cl)[N+](=O)[O-] | inactive | 
CC[C@H](C)[C@H]1O[C@]2(C=C[C@@H]1C)C[C@@H]1C[C@@H](C/C=C(\C)[C@@H](O[C@H]3C[C@H](OC)[C@@H](O[C@H]4C[C@H](OC)[C@@H](O)[C@H](C)O4)[C@H](C)O3)[C@@H](C)/C=C/C=C3\CO[C@@H]4[C@H](O)C(C)=C[C@@H](C(=O)O1)[C@]34O)O2 | inactive | 
Cc1ccc2nc3sc(=O)sc3nc2c1 |  | 0.198% [at 18.9 µM]
CC1(C)CN=C(NN=C(/C=C/c2ccc(C(F)(F)F)cc2)/C=C/c2ccc(C(F)(F)F)cc2)NC1 | inactive | 
CCCCN(CCCC)C(=S)[S-].CCCCN(CCCC)C(=S)[S-].[Zn+2] | inactive | 
CCN(CC)C(=S)[S-].CCN(CC)C(=S)[S-].[Zn+2] | inactive | 
CC(Cc1ccc(O)cc1)NCC(O)c1cc(O)cc(O)c1 (centres undefined) | 5.96 µM (active) | 

Structure (SMILES) | Potency | activity change, negative = inhibition
CC(Cc1ccc2c(c1)OCO2)NO (centres undefined) | inactive | 
CS(=O)(=O)c1ccc(C(=O)C2C(=O)CCCC2=O)c(Cl)c1COCC(F)(F)F | inactive | 
NC(=O)CS(=O)C(c1ccccc1)c1ccccc1 (centres undefined) | inactive | 
CCOP(=O)(OCC)Oc1cc(C)nc(C(C)C)n1 | inactive | 
CCOP(=S)(OCC)Oc1cc(C)nc(N(CC)CC)n1 | inactive | 
CNP(=O)(OC)Oc1ccc(C(C)(C)C)cc1Cl (centres undefined) | inactive | 
O=C1C(=O)c2cccc3cccc1c23 | inactive | 
N#Cc1cc(I)c(O)c(I)c1 | inactive | 
COC(=O)c1ccccc1S(=O)(=O)NC(=O)Nc1nc(C)nc(OC)n1 | inactive | 
c1csc(-c2ccc(-c3cccs3)s2)c1 | inactive | 
CCOP(=S)(S)OCC | inactive | 
CC(C)[C@H](C(=O)O[C@H](C#N)c1cccc(Oc2ccccc2)c1)c1ccc(Cl)cc1 | inactive | 
O=[N+]([O-])c1cccc2cccnc12 | inactive | 
Clc1cccc(SC2CCNCC2)n1 | inactive | 
CCCCC(CC)COC(=O)OOC(C)(C)C (centres undefined) | inactive | 
O=[N+]([O-])c1cc(C(F)(F)F)c(Cl)c([N+](=O)[O-])c1Cl | inactive | 
